Inconclusive results are not listed. The source made the active and inactive calls. Unless noted, calls follow the shape of the dose curve; as a rule, active = well fitted curve in the direction sought with a large enough effect in the repeat runs; inconclusive = weak or mixed curves; inactive = no such curve, though single readings can be large; an effect the other way counts as inactive or inconclusive.
Key:
[1] = qHTS assay for small molecule agonists of the p53 signaling pathway (AID 651631; calls by dose curve; also: nearly all actives have a fitted effect of over 15% in size)
How it was run: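 HCT-116 p53RE-bla reporter line, 16 h compound treatment at 37 °C, then fluorescence after 2 h with B/G FRET substrate.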

[2] = qHTS assay for small molecules that induce genotoxicity in human embryonic kidney cells expressing luciferase-tagged ATAD5 (AID 651632); also: nearly all actives have a fitted effect of over 15% in size
How it was run: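 ATAD5-luc HEK293T, 2,000 cells/well; cpd or DMSO pin-transferred; 16 hr, 37C/5% CO2; Amplite 30 min RT; luminescence.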

[3] = qHTS assay for small molecule agonists of the p53 signaling pathway - cell viability (AID 651633; calls by dose curve;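 also: p53RE-bla HCT reporter cells with a stable beta-lactamase p53 reporter; series mostly up to about 83 µM; nearly all actives have a fitted effect of over 30% in size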)
How it was run: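 p53RE-bla cells were treated with compound for 16 hours at 37 C. Cytotoxicity was then measured as CellTiter-Glo luminescence after 30 min at room temperature.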

[4] = qHTS assay for small molecules that induce genotoxicity in human embryonic kidney cells expressing luciferase-tagged ATAD5 - cell viability (AID 651634; calls by dose curve; also: nearly all actives have a fitted effect of over 25% in size)
How it was run: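 Fluorescence from CellTiter-Fluor, reporting protease activity within live cells, served as the viability read-out. HEK293T cells carrying luciferase-tagged ATAD5 had been treated with compound for 15.5 hr at 37C.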

[5] = qHTS assay to test for compound auto fluorescence at 590 nm (red) in HepG2 cells (AID 720674)
How it was run: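 Fluorescence at 590 nm emission following 540 nm excitation was recorded from HepG2 wells one hour after compound transfer, with DMSO-only wells as vehicle and Rose Bengal sodium equivalency as the scale.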

[6] = qHTS assay to test for compound auto fluorescence at 535 nm (green) in HepG2 cells (AID 720675)
[7] = qHTS assay to test for compound auto fluorescence at 460 nm (blue) in HEK293 cells (AID 720678)
How it was run: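 Blue read-out at excitation 405 nm and emission 460 nm follows overnight compound exposure of HEK293 cells at 37C in 5% CO2. Activity is given as auto fluorescence equivalency to triamterene.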

[8] = qHTS assay to test for compound auto fluorescence at 590 nm (red) in HEK293 cells (AID 720679)
How it was run: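 Red channel, Ex/Em 540/590nm; signal expressed as equivalency to Rose Bengal sodium. HEK293, 2,000 cells/well, 10% dialyzed FBS; 23 nL compound pinned after 4-5 hr attachment; overnight 37C/5% CO2 before reading.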

[9] = qHTS assay to test for compound auto fluorescence at 535 nm (green) in HEK293 cells (AID 720680)
[10] = qHTS assay to test for compound auto fluorescence at 460 nm (blue) in HEK293 cell free culture (AID 720681)
How it was run: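 Compounds were added to cell-free DMEM with 10% FBS and fluorescence read directly. The blue channel used 405 nm excitation and 460 nm emission, with triamterene as the reference fluorophore.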

[11] = qHTS assay to test for compound auto fluorescence at 535 nm (green) in HEK293 cell free culture (AID 720682)
How it was run: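 Steps: dispense DMEM/10% FBS into empty wells; pin in compound or DMSO; measure fluorescence at 485/535 nm. Values are fluorescein equivalents.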

[12] = qHTS assay to test for compound auto fluorescence at 590 nm (red) in HEK293 cell free culture (AID 720683)
How it was run: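 Cell-free wells of DMEM with 10% FBS received compound, and intrinsic fluorescence was read at excitation/emission 540/590 nm. Values expressed as equivalence to Rose Bengal sodium.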

[13] = qHTS assay to test for compound auto fluorescence at 590 nm (red) in HepG2 cell free culture (AID 720684)
How it was run: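 Compounds are added to culture medium (MEM, 10% FBS) lacking cells, then fluorescence is read at excitation 540 nm, emission 590 nm, with Rose Bengal sodium as the equivalency standard.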

[14] = qHTS assay to test for compound auto fluorescence at 460 nm (blue) in HepG2 cell free culture (AID 720685)
How it was run: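 Compound (23 nL) or DMSO pinned into cell-free MEM with 10% FBS; blue fluorescence read at 405/460 nm excitation/emission, expressed as auto-fluorescence equivalency to triamterene.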

[15] = qHTS assay to test for compound auto fluorescence at 535 nm (green) in HepG2 cell free culture (AID 720686)
[16] = qHTS assay to test for compound auto fluorescence at 460 nm (blue) in HepG2 cells (AID 720687)
How it was run: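 HepG2 cells in MEM with 10% FBS, attached overnight at 37 C, were exposed to compound or DMSO for 1 hr at 37 C, 5% CO2. Blue fluorescence was read at 405/460 nm, with triamterene as reference fluorophore.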

[17] = biological target: Glucocorticoid receptor (Homo sapiens) (UniProt P04150); assay: qHTS assay to identify small molecule agonists of the glucocorticoid receptor (GR) signaling pathway (AID 720691; active = well fitted activation curve with a large enough effect in the signal ratio in the repeat runs, not every such curve was filed as active; the % refers to the signal ratio)
How it was run: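 Fluorescence intensity from LiveBLAzer B/G FRET substrate (2 h, room temperature) reports beta-lactamase expression driven by the glucocorticoid response element in GR-bla HeLa cells after 18 h compound exposure at 37 C.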

[18] = biological target: Glucocorticoid receptor (Homo sapiens) (UniProt P04150); assay: qHTS assay to identify small molecule antagonists of the glucocorticoid receptor (GR) signaling pathway (AID 720692; active = well fitted inhibition curve with a large enough effect in the signal ratio in the repeat runs, not every such curve was filed as active; the % refers to the signal ratio)
How it was run: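 HeLa GR-bla cells; cmpd + dex 5 nM final, 18 h 37 C; LiveBLAzer B/G FRET substrate 2 h RT; fluorescence intensity read. Antagonist mode, qHTS.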

[19] = qHTS assay for small molecule disruptors of the mitochondrial membrane potential - cell viability (AID 720634; calls by dose curve;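 also: human HepG2 liver cancer cells; series mostly up to about 83 µM; nearly all actives have a fitted effect of over 20% in size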)
How it was run: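 Cells: HepG2, 2,000/well, attached overnight. Compound 1 hr, 37 C/5% CO2. +m-MPI dye, +CellTiter-Glo 30 min RT. Readout: luminescence (ATP).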

[20] = qHTS assay for small molecule disruptors of the mitochondrial membrane potential (AID 720635)
How it was run: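 HepG2 cells exposed to compound 1 hr at 37C, then Mito-MPS dye 30 min. Ratio read of aggregate (540/590 nm) versus monomer (490/535 nm) fluorescence.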
% is scaled to controls: 0 for no effect and ±100 for the full control effect.

Glucocorticoid receptor (Homo sapiens), sequence (P04150 whole entry, looked up): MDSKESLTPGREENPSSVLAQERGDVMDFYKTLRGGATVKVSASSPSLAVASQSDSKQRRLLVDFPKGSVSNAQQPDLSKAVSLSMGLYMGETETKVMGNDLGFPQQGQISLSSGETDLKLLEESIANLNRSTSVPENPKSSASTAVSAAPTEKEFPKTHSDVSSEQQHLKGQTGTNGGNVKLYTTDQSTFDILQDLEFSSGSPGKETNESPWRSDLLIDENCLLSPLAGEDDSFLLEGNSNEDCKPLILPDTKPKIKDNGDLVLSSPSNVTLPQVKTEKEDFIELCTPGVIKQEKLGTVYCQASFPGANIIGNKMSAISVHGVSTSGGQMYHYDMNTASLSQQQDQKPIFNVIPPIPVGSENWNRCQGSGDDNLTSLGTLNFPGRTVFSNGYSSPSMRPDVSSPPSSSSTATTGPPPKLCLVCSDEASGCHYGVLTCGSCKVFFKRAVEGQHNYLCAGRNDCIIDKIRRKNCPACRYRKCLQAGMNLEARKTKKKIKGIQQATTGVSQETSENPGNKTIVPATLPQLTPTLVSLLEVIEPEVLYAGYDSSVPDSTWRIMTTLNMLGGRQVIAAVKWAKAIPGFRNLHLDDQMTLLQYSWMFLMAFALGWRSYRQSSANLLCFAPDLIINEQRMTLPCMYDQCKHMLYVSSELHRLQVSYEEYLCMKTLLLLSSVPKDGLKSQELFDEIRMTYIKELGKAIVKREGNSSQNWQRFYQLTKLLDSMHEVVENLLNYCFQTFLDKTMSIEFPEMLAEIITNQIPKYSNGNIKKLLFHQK

CN(C)CCC[C@@]1(c2ccc(F)cc2)OCc2cc(C#N)ccc21
inactive: Potency [1] | Potency [2] | outcome [3] | outcome [4] | outcome [5] | outcome [6] | outcome [7] | outcome [8] | outcome [9] | outcome [10] | outcome [11] | outcome [12] | outcome [13] | outcome [14] | outcome [15] | outcome [16] | Potency [17] | outcome [18]

CCOC(=O)CC(C(C)=O)C(C)=O
inactive: Potency [1] | Potency [2] | outcome [3] | outcome [4] | outcome [6] | outcome [7] | outcome [8] | outcome [10] | outcome [11] | outcome [12] | outcome [13] | outcome [14] | outcome [15] | outcome [16]

CCO/C=C1\N=C(c2ccccc2)OC1=O
inactive: Potency [1] | outcome [3] | outcome [4] | outcome [19] | Potency [20] | outcome [5] | outcome [6] | outcome [7] | outcome [8] | outcome [9] | outcome [10] | outcome [11] | outcome [12] | outcome [13] | outcome [14] | outcome [15]

NC[C@H]1O[C@H](O[C@H]2[C@H](O)[C@@H](O[C@H]3O[C@H](CO)[C@@H](O)[C@H](N)[C@H]3O)[C@H](N)C[C@@H]2N)[C@H](N)[C@@H](O)[C@@H]1O
inactive: Potency [1] | Potency [2] | outcome [3] | outcome [4] | outcome [6] | outcome [7] | outcome [8] | outcome [9] | outcome [10] | outcome [11] | outcome [12] | outcome [13] | outcome [14] | outcome [15] | outcome [16] | outcome [18]

CCCCCCCCCCCCCCCC(=O)OC
inactive: Potency [1] | Potency [2] | outcome [3] | outcome [4] | fluorescence, relative to Rose Bengal [5] 0.0004% [at 18.6 µM] | fluorescence, % of fluorescein control [6] -0.0233% [at 18.6 µM] | fluorescence, % of triamterene [7] 0.179% [at 18.6 µM] | fluorescence, % of fluorescent control [8] -0.225% [at 18.6 µM] | fluorescence, % of fluorescein [9] -0.0119% [at 18.6 µM] | activity change [11] -0.0305% [at 18.6 µM] | fluorescence, % of fluorescent control [12] -0.033% [at 18.6 µM] | fluorescence, % of Rose Bengal [13] 0.0231% [at 18.6 µM] | fluorescence, % of fluorescent control [14] -0.0427% [at 18.6 µM] | fluorescence, % of fluorescein control [15] -0.0231% [at 18.6 µM] | fluorescence, % of fluorescent control [16] 0.0931% [at 18.6 µM] | Potency [17] | outcome [18]

Cc1nnc(C(=O)NC(C)(C)c2nc(C(=O)NCc3ccc(F)cc3)c(O)c(=O)n2C)o1
inactive: Potency [1] | outcome [3] | outcome [4] | outcome [19] | Potency [20] | outcome [5] | outcome [6] | outcome [7] | outcome [8] | outcome [11] | outcome [12] | outcome [13] | outcome [14] | outcome [15] | Potency [17] | outcome [18]

O=C(O)CCC(=O)Nc1ccc(S(=O)(=O)Nc2nccs2)cc1
inactive: Potency [1] | outcome [3] | outcome [4] | outcome [19] | Potency [20] | fluorescence, relative to Rose Bengal [5] -0.131% [at 18.6 µM] | fluorescence, % of fluorescein control [6] -0.003% [at 18.6 µM] | fluorescence, % of triamterene [7] 0.029% [at 18.6 µM] | fluorescence, % of fluorescent control [8] -0.0693% [at 18.6 µM] | fluorescence, % of fluorescein [9] 0.032% [at 18.6 µM] | fluorescence, % of fluorescent control [10] -0.0604% [at 18.6 µM] | activity change [11] 0.0309% [at 18.6 µM] | fluorescence, % of fluorescent control [12] 0.0244% [at 18.6 µM] | fluorescence, % of Rose Bengal [13] 0.477% [at 18.6 µM] | fluorescence, % of fluorescent control [14] -0.0059% [at 18.6 µM] | fluorescence, % of fluorescein control [15] 0.022% [at 18.6 µM] | fluorescence, % of fluorescent control [16] -0.0217% [at 18.6 µM] | Potency [17] | outcome [18]

N[C@H]1C(O)O[C@H](CO)[C@@H](O)[C@@H]1O (stereo partly drawn)
inactive: Potency [1] | outcome [3] | outcome [4] | outcome [19] | Potency [20] | outcome [5] | outcome [6] | outcome [7] | outcome [8] | outcome [9] | outcome [11] | outcome [12] | outcome [13] | outcome [14] | outcome [15] | outcome [16]

C/C=C/C(=O)CCCC
inactive: Potency [1] | outcome [3] | outcome [4] | outcome [19] | outcome [5] | outcome [6] | outcome [7] | outcome [8] | outcome [9] | outcome [10] | outcome [11] | outcome [12] | outcome [13] | outcome [14] | outcome [15] | outcome [16]
